Among the test systems are NCI-H23 lung; NCI-H226 lung; HOP-62 NSCLC; NCI-H460 lung; HOP-92 NSCLC; NCI-H522 lung; A549/ATCC NSCLC; 786-0 renal; COLO 205 colon.
Experiment in all cases: NCI-60 one-dose screen, 48 h (100 = growth as untreated, 0 = no growth, -100 = all killed)
What all share (details): 10 µM

SMILES strings stand for the structures. Compounds without any hit were thinned out: in the full panel of roughly 83,000, 20% have a hit.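 Assay: single dose, 48 h. Readout: percent growth (0 = no net growth; negative = cell death). Active: <10.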 Values without a mark were called inactive. The source made the active and inactive calls.

Take `NS(=O)(=O)Oc1ccc(-c2ccc3sccc3c2)cc1`: the growth is 94.2% in the experiment with NCI-H23 lung; 88.1% with NCI-H226 lung; 104% with HOP-62 NSCLC; 103% in the experiment on NCI-H460 lung; 104% in the experiment with HOP-92 NSCLC; 87.1% in the experiment with NCI-H522 lung. Moreover, the growth in the experiment with A549/ATCC NSCLC was 98.3%; with 786-0 renal it was 106%; in the experiment on COLO 205 colon, 114%.

`O=C(CCc1nnc2sc(-c3cc(O)c(O)c(O)c3)nn12)c1nc2ccccc2[nH]1`: the growth in the experiment on NCI-H23 lung was 88.9%; in the experiment with NCI-H226 lung, 89.9%; with HOP-62 NSCLC it was 105%; with NCI-H460 lung, 105%; with HOP-92 NSCLC it was 69.4%; in the experiment with NCI-H522 lung, 98.3%. The growth in the experiment with A549/ATCC NSCLC was 108%; in the experiment with 786-0 renal, 107%; with COLO 205 colon it was 114%.

As for `CN1CCN(CCC(=O)Nc2cccc(-n3cc(-c4ccncc4)c(-c4ccc(Cl)c(O)c4)n3)c2)CC1`, the growth with NCI-H23 lung is 46.4%; with NCI-H226 lung, 66.6%; in the experiment on HOP-62 NSCLC, 53.7%; in the experiment with NCI-H460 lung, 13.4%; with HOP-92 NSCLC, 27.9%; in the experiment on NCI-H522 lung, 16.9%. For the same compound, the growth in the experiment on A549/ATCC NSCLC was 30.2%; in the experiment with 786-0 renal, 32.2%; in the experiment on COLO 205 colon, 12.8%.

In the case of `CC(C)(C)OC(=O)CN1CCc2c(sc3ncnc(N/N=C/c4ccccc4Br)c23)C1`, the growth in the experiment on NCI-H23 lung was 80.2%; in the experiment with NCI-H226 lung it was 83.4%; with HOP-62 NSCLC, 89%; with NCI-H460 lung, 70.9%; in the experiment on HOP-92 NSCLC it was 73.7%; in the experiment with NCI-H522 lung, 53.4%. The figures for the growth in the experiment on A549/ATCC NSCLC, with 786-0 renal and with COLO 205 colon were 77.6%, 77% and 62.1%, respectively.

Consider `COc1ccc(/C=c2\sc3n(c2=O)C(c2cc(OC)c(OC)c(OC)c2)C=C(c2ccc(OC)c(OC)c2)N=3)cc1OC` (stereo not drawn), for which the growth with NCI-H23 lung is 103%; in the experiment with NCI-H226 lung it was 108%; in the experiment with HOP-62 NSCLC, 103%; in the experiment on NCI-H460 lung it was 107%; with HOP-92 NSCLC, 63.3%; in the experiment with NCI-H522 lung, 58.1%. Further, the values for the growth in the experiment on A549/ATCC NSCLC, in the experiment on 786-0 renal and in the experiment on COLO 205 colon were 100%, 78.1% and 97.3%, respectively.

Take `COc1cc(NC(=O)C2=C(N3CCOCC3)/C(=C/c3ccc(Cl)cc3)CC2)cc(OC)c1OC`: the growth in the experiment on NCI-H23 lung is 94.6%; in the experiment on NCI-H226 lung, 86.1%; in the experiment on HOP-62 NSCLC, 102%; with NCI-H460 lung, 99.6%; in the experiment on HOP-92 NSCLC, 65.3%; with NCI-H522 lung, 29.2%. Moreover, the growth in the experiment with A549/ATCC NSCLC is 40.8%; with 786-0 renal, 93.2%; in the experiment with COLO 205 colon it was 98.5%.

`N#Cc1c(-c2ccc(Cl)cc2)csc1NC(=O)Nc1ccc(Cl)c(C(F)(F)F)c1`: the growth with NCI-H23 lung was 15.8%; with NCI-H226 lung, 8.81% (active); in the experiment with HOP-62 NSCLC, 14.5%; in the experiment on NCI-H460 lung, 2.11% (active); in the experiment on HOP-92 NSCLC, -9.88% (active); with NCI-H522 lung, -12.8% (active). The results for the growth in the experiment on A549/ATCC NSCLC, in the experiment with 786-0 renal and in the experiment on COLO 205 colon were 18.3%, 35.9% and -30.4% (active), respectively.

In the case of `OCC1OC(n2cnc3c(NCc4ccco4)ncnc32)C(O)C1O` (stereo not drawn), the growth is 18% in the experiment on NCI-H23 lung; 51.8% with NCI-H226 lung; 43.2% with HOP-62 NSCLC; 23.1% in the experiment with NCI-H460 lung; -10.8% (active) in the experiment with HOP-92 NSCLC; 23.8% in the experiment on NCI-H522 lung. The growth in the experiment with A549/ATCC NSCLC is 22.2%; in the experiment with 786-0 renal it was 18.2%; with COLO 205 colon it was 19.6%.

`C=CCN(CC=C)C(=O)[C@H](CC)[C@@H]1CC[C@@H](C)[C@@H]([C@H](C)[C@@H](O)[C@@H](C)C(=O)[C@H](CC)C2O[C@]3(C=C[C@@H](O)[C@]4(CC[C@@](C)([C@H]5CC[C@](O)(CC)[C@H](C)O5)O4)O3)[C@H](C)C[C@@H]2C)O1` (stereo partly drawn): the growth with NCI-H23 lung was 6.23% (active); in the experiment on NCI-H226 lung it was -0.687% (active); with HOP-62 NSCLC, 12%; with NCI-H460 lung, 3.23% (active); in the experiment on HOP-92 NSCLC, -23.9% (active); in the experiment on NCI-H522 lung, -2.7% (active). Moreover, the values for the growth in the experiment with A549/ATCC NSCLC, in the experiment with 786-0 renal and in the experiment on COLO 205 colon were 11.5%, 20% and -62.4% (active), respectively.

Turning to `C=C(C)[C@@H]1CC[C@]2(COCCC#N)CC[C@]3(C)[C@H](CC[C@@H]4[C@@]5(C)Cc6c([nH]c7ccccc67)C(C)(C)[C@@H]5CC[C@]43C)[C@@H]12`, the growth in the experiment on NCI-H23 lung is 90.6%; in the experiment with NCI-H226 lung, 94.5%; with HOP-62 NSCLC, 105%; in the experiment on NCI-H460 lung, 84.9%; with HOP-92 NSCLC, 107%; in the experiment on NCI-H522 lung, 87%. In addition, the growth with A549/ATCC NSCLC was 99.8%; in the experiment with 786-0 renal, 101%; with COLO 205 colon it was -42.8% (active).

As to `COc1cc(C(=O)/C=C/c2c[nH]c3ccccc23)cc(OC)c1OC`, the growth is 16.1% in the experiment with NCI-H23 lung; 55.6% with NCI-H226 lung; 41.1% in the experiment with HOP-62 NSCLC; 8.04% (active) in the experiment on NCI-H460 lung; 39.2% with HOP-92 NSCLC; -27% (active) in the experiment on NCI-H522 lung. The growth in the experiment on A549/ATCC NSCLC is 17.7%; in the experiment on 786-0 renal it was 12.2%; in the experiment with COLO 205 colon it was -65.1% (active).

Regarding `O=[N+]([O-])c1ccc2ncccc2c1Cl`, the growth with NCI-H23 lung is 86.7%; with NCI-H226 lung it was 109%; in the experiment on HOP-62 NSCLC, 44.5%; in the experiment with NCI-H460 lung, 93.1%; in the experiment with HOP-92 NSCLC, 99%; in the experiment on NCI-H522 lung, 41.3%. Further, the growth in the experiment with A549/ATCC NSCLC was 99.9%; in the experiment on 786-0 renal, 63.5%; in the experiment on COLO 205 colon it was -69.2% (active).
